Assay results as given in the supplement of paper PMC6555819.

Assays:
Assay in all cases: PBM binding z-score (relative to random genomic background probes); higher = stronger binding; sequences stand for … in GC…GCGATTGACAGCGTAGAATGAAGG
[1] = system: FXR:RXRa (NR concentration 270 nM, RXRa partner concentration 90 nM)
Procedure, shortened: (§1)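 Custom Agilent 4×180K protein-binding microarrays carried double-stranded probes, each with a 34-nt variable region. These regions held direct-repeat seeds, single-nucleotide variants, half-site ablations and random human genomic background sequences. Ligand-free nuclear receptor dimers were incubated on the arrays for 1 h, antibodies against each partner (one per run) detected binding, and scanned fluorescence was regression-normalized. Binding z-scores take the random background probes as reference.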

[2] = system: LXRa:RXRa (NR concentration 270 nM, RXRa partner concentration 90 nM)
Procedure, shortened: as §1

[3] = system: LXRa homodimer (NR concentration 270 nM)
Procedure, shortened: as §1

[4] = system: LXRb:RXRa (NR concentration 270 nM, RXRa partner concentration 90 nM)
Procedure, shortened: as §1

[5] = system: LXRb homodimer (NR concentration 270 nM)
Procedure, shortened: as §1

[6] = system: PPARa:RXRa (NR concentration 270 nM, RXRa partner concentration 90 nM)
Procedure, shortened: as §1

[7] = system: PPARg:RXRa (NR concentration 180 nM, RXRa partner concentration 90 nM)
Procedure, shortened: as §1

[8] = system: PPARg:RXRa 270nM:90nM, anti-RXR (NR concentration 270 nM, RXRa partner concentration 90 nM)
Procedure, shortened: as §1

[9] = system: PPARg:RXRa 30nM:10nM, anti-RXR (NR concentration 30 nM, RXRa partner concentration 10 nM)
Procedure, shortened: as §1

[10] = system: PPARg:RXRa 90nM:30nM, anti-RXR (NR concentration 90 nM, RXRa partner concentration 30 nM)
Procedure, shortened: as §1

Sequence | PBM binding z-score [1] | PBM binding z-score [2] | PBM binding z-score [3] | PBM binding z-score [4] | PBM binding z-score [5] | PBM binding z-score [6] | PBM binding z-score [7] | PBM binding z-score [8] | PBM binding z-score [9] | PBM binding z-score [10]
GCTAGCAGGCCATTTGGGTCACTCACTGACGGGC | 0.237 | -0.137 | -0.55 | -0.212 | -0.64 | 1.16 | 0.358 | 0.596 | -0.357 | 0.202
TCGAGTAGGTTCGTCGGGGCATTCAGCCAACATA | 0.282 | 0.37 | -0.315 | 0.726 | -0.765 | 0.757 | -0.436 | 0.394 | 0.955 | 0.64
GCGATTAGTTGAAAGGGCAACCGAATGATTCTCG | 0.286 | 0.514 | -0.112 | 0.595 | -0.521 | 1.88 | 1.74 | 3.51 | 1.24 | 2.72
TCTGGTAGGTCAACGATGGTCAGCTAATCTGCTA | 4.45 | 3.6 | 0.986 | 2.55 | 0.479 | 4.35 | 4.4 | 4.54 | 3.78 | 4.32
AGAATGAGGTTAAGATCAGGGGAACAGAATACAT | 2.39 | 1.58 | 0.0516 | 1.98 | 0.284 | 3.55 | 2.33 | 2.48 | 0.75 | 1.88
ATCGAAAGGTCGACGAGGTGAGTATACACCGTTT | 4.62 | 3.32 | -0.0538 | 2.73 | 0.533 | 4.52 | 2.85 | 3.18 | 1.02 | 2.34
TCTAGTTGGTCAAAGGTCACAAACTCGAAATGCG | 4.94 | 5.27 | 3.15 | 5.16 | 1.49 | 6.4 | 10.9 | 9.72 | 9.69 | 10.3
AATACAGGGTCATCGAAGGCCAGAGTACGCACAG | 6.84 | 6.3 | 1.75 | 4.59 | 1.53 | 5.67 | 6.5 | 6.11 | 2.56 | 4.66
ATCGCTAGGTAACCAAGTTCAGTGAATGCCGAAC | -0.315 | 0.156 | -0.0176 | -0.126 | -0.754 | 0.318 | -0.0825 | -0.186 | -0.453 | -0.0897
CCGACTGGGGCAAGGTTCCCATAACGCACAGCCA | -0.116 | -0.36 | -0.312 | -0.226 | -1.24 | 1.17 | 3.1 | 3.89 | 2.1 | 3.38
CCTTACGGGTCACTGAGAGGTTATAGCATTTGGA | 5.67 | 4.71 | 0.946 | 3.9 | -0.26 | 5.58 | 4.88 | 4.87 | 1.69 | 3.68
CCTAGTTGGACAGGAGGTCACACACCGGATATGA | 3.17 | 3.27 | 1.86 | 3.19 | 0.666 | 4.11 | 2.52 | 2.96 | 0.938 | 2.35
ATCGAAAGGTCGAGGTGAGCATAGAGAAAGGGAA | 4.16 | 3.42 | -0.0507 | 2.7 | 0.363 | 4.61 | 3.46 | 3.8 | 1.66 | 2.84
CAAACTAGGTCACAGAGGTCAGAGTCCGTGCGTA | 6.35 | 5.23 | 4.71 | 4.72 | 0.859 | 6.11 | 9.99 | 7.88 | 6.14 | 7.84
AGAATGAGGTTTAGATCAGGGAAACAGAATACAT | 0.0195 | -0.0666 | -0.0558 | -0.395 | -0.223 | -0.306 | 0.649 | 0.00462 | 0.223 | 0.354
AGAACGAGGGCACGCTGACTTGATAGCAGAGTAG | 0.758 | 0.896 | -0.482 | 0.363 | -0.85 | 2.31 | 2.29 | 1.85 | 0.503 | 1.18
CCTACTGGGCCAAAGGTCATTAATTCCAATGCTC | 4.33 | 4.53 | 3.47 | 4.65 | 0.938 | 6.19 | 12.5 | 10.3 | 12.4 | 12.4
CCGACTGGGGCAAGGTTACCAGAACGCACAGCCA | 0.168 | 0.506 | -0.288 | 0.501 | -1.15 | 1.97 | 2.79 | 3.43 | 0.792 | 2.68
TCTTGTAGCTCAACAGGAGGTTAAGAAAGATCGA | -0.163 | 0.472 | -0.218 | 0.222 | -0.709 | 0.659 | -0.365 | 0.868 | 2.01 | 1.4
TAGCCTACGTCATTGGGCCAGTATAGTACGCATC | -0.593 | -0.86 | -0.485 | -0.66 | -0.257 | -0.37 | 0.495 | -0.589 | -0.293 | -0.205
TCTCGGAGGACACGAAATGTCAGAGCTCGACATC | 0.755 | 0.358 | -0.2 | 0.313 | -0.55 | 0.168 | 0.208 | 1.09 | 2.37 | 1.62
ATATGTATGTTACATCCGGGTCATTCAGGCTATG | 1.15 | 1.58 | 0.696 | 2.06 | 0.763 | 2.94 | 1.75 | 1.55 | 0.754 | 1.22
TCATATAGGTAAATTCTAGGTGAAAGTCCGATCT | 1.45 | 1 | 0.27 | 0.797 | 0.0785 | 2.29 | 1.84 | 3.22 | 4.21 | 3.75
AATACAGGGTCACTAGGCCAGAGTTGGTACGAAT | 6.05 | 4.87 | 0.807 | 3.75 | 0.616 | 5.99 | 8.38 | 6.63 | 3.71 | 5.85
